About 2,000 (36%) of roughly 5,500 compounds were called active. Roughly 18% stayed inconclusive and do not appear here. Cut-off read from the data, not from the text of the source: active = normalized growth mostly below about 0.91 (no sharp cut-off); inconclusive = no clear call, values can overlap the other calls; inactive = mostly above about 0.92. Some of the results follow.
Assay: chemical genetic growth profiling, strain panel (AID 1159580);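 note: tested at 20 µM; growth read once vehicle control cultures reached saturation at 30 °C; 1 = growth at the plate median or of vehicle wells; lower values mean less growth of the strain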
Settings: growth OD

Measured: normalized growth

CC(C)(C)OC(=O)N1CCN(Cc2ccccc2)CC1
inactive: S. cerevisiae deletion strains, locus YAL013W, strain DEP1, active compounds read low 1 | S. cerevisiae deletion strains, locus YBR229C, strain ROT2, active compounds read low 1 | S. cerevisiae deletion strains, locus YDL101C, strain DUN1, active compounds read low 1.02 | S. cerevisiae deletion strains, locus YDR150W, strain NUM1, active compounds read low 1.03 | S. cerevisiae deletion strains, locus YEL061C, strain CIN8, active compounds read low 0.98 | S. cerevisiae deletion strains, locus YGR078C, strain PAC10, active compounds read low 0.999 | S. cerevisiae deletion strains, locus YGR229C, strain SMI1, active compounds read low 1.02 | S. cerevisiae deletion strains, locus YHR030C, strain SLT2, active compounds read low 1.08 | S. cerevisiae deletion strains, locus YHR087W, strain rtc3, active compounds read low 0.991 | S. cerevisiae deletion strains, locus YJR043C, strain POL32, active compounds read low 0.998 | S. cerevisiae deletion strains, locus YJR075W, strain HOC1, active compounds read low 1 | S. cerevisiae deletion strains, locus YKL190W, strain CNB1, active compounds read low 1.01 | S. cerevisiae deletion strains, locus YLR039C, strain RIC1, active compounds read low 0.967 | S. cerevisiae deletion strains, locus YLR058C, strain SHM2 (second series), active compounds read low 0.986 | S. cerevisiae deletion strains, locus YLR085C, strain ARP6, active compounds read low 0.997 | S. cerevisiae deletion strains, locus YLR262C, strain YPT6, active compounds read low 1.04 | S. cerevisiae deletion strains, locus YML094W, strain GIM5, active compounds read low 0.989 | S. cerevisiae deletion strains, locus YMR219W, strain ESC1, active compounds read low 0.994 | S. cerevisiae deletion strains, locus YMR263W, strain SAP30, active compounds read low 1.01 | S. cerevisiae deletion strains, locus YNL153C, strain GIM3, active compounds read low 1 | S. cerevisiae deletion strains, locus YNL298W, strain CLA4 (second series), active compounds read low 1.01 | S. cerevisiae deletion strains, locus YNL322C, strain KRE1, active compounds read low 1 | S. cerevisiae deletion strains, locus YNR030W, strain Alg12, active compounds read low 0.992 | S. cerevisiae deletion strains, locus YOL006C, strain TOP1, active compounds read low 1.08 | S. cerevisiae deletion strains, locus YPL055C, strain LGE1, active compounds read low 1.03 | S. cerevisiae deletion strains, locus YPL241C, strain CIN2, active compounds read low 1.01 | S. cerevisiae deletion strains, locus YPR135W, strain CTF4, active compounds read low 1.04 | S. cerevisiae strains, strain wild type, active compounds read low 1.02

Source: PubChem BioAssay AID1159580 (chemical genetic matrix, 2015)
